Test results from PubChem BioAssay.

Tested on: Rat fibroblasts (CREF)
Assay: inhibition of PEG-3 promoter-driven reporter – cell-based, HeLa, luciferase, CREF/GAPDH counter-screen panel, dose response (AID 624167)
Details: CREF/GAPDH counter-screens; run 1, dose range 1, at 100 µM (top of the series)

| Compound | inhibition |
| --- | --- |
| COC(CNC(=O)c1ccc2c3c(onc13)-c1ccccc1C2=O)OC | 98.9% |
| O=C(O)c1cccc(COc2ccccc2Cl)c1 | 97% |
| COc1cc(OC)c2cc(C(=O)N/N=C/c3ccccc3O)[nH]c2c1 | 67.5% |
| CC(=O)NC(c1ccc(Cl)cc1Cl)c1ccc2cccnc2c1O (stereo not given) | -0.0688% |
| Cc1ccc2nc(C)cc(Nc3ccc([N+](=O)[O-])cc3)c2c1 | 98.1% |
| CCCC(=O)NC(c1ccc(C)cc1)c1ccc2cccnc2c1O (stereo not given) | 3.2% |
| O=C1C=CC(=O)N1c1ccc(-c2nc3ccccc3o2)cc1 | 101% |
| CC(C)CCCCCCCCCCCCC(=O)NCC(=O)NC1C(O)C(O)C(Nc2ncnc3nc[nH]c23)OC1C(O)CO (stereo not given) | 99.5% |
| CCN(CCO)c1ccc(N=Nc2cc(C)[nH]n2)cc1 | 99.4% |
| CN1CCC2(CC1)N=C(c1ccc(F)cc1)C(=S)N2C(=O)c1ccc(C(C)(C)C)cc1 | 98.7% |
| O=C(Nc1nc2ccccc2[nH]1)c1ccccc1F | 98.8% |
| Cc1cc(C)c2sc(NNC(=O)c3ccc(S(=O)(=O)N4CCc5ccccc5C4)cc3)nc2c1 | 53.3% |
| CS(=O)(=O)c1ccc(-c2sc3ccccc3c2C#CCCO)cc1 | 95.2% |
| O=C(CNC(=O)C(c1ccccc1)c1ccccc1)N/N=C/c1ccc(O)cc1O | 28.9% |
| CCCN1C=CC(=C2C(=O)c3ccccc3C2=O)C=C1 | 100% |

Tested on: Rat fibroblasts (CREF)
Assay: as above
Details: CREF/GAPDH counter-screens; run 2, dose range 1, at 100 µM (top of the series)

| Compound | inhibition |
| --- | --- |
| COC(CNC(=O)c1ccc2c3c(onc13)-c1ccccc1C2=O)OC | 100% |
| O=C(O)c1cccc(COc2ccccc2Cl)c1 | 72.1% |
| COc1cc(OC)c2cc(C(=O)N/N=C/c3ccccc3O)[nH]c2c1 | 65.2% |
| CC(=O)NC(c1ccc(Cl)cc1Cl)c1ccc2cccnc2c1O (stereo not given) | 0.461% |
| Cc1ccc2nc(C)cc(Nc3ccc([N+](=O)[O-])cc3)c2c1 | 98.9% |
| CCCC(=O)NC(c1ccc(C)cc1)c1ccc2cccnc2c1O (stereo not given) | 23.3% |
| O=C1C=CC(=O)N1c1ccc(-c2nc3ccccc3o2)cc1 | 100% |
| CC(C)CCCCCCCCCCCCC(=O)NCC(=O)NC1C(O)C(O)C(Nc2ncnc3nc[nH]c23)OC1C(O)CO (stereo not given) | 9.65% |
| CCN(CCO)c1ccc(N=Nc2cc(C)[nH]n2)cc1 | 98.6% |
| CN1CCC2(CC1)N=C(c1ccc(F)cc1)C(=S)N2C(=O)c1ccc(C(C)(C)C)cc1 | 68.4% |
| O=C(Nc1nc2ccccc2[nH]1)c1ccccc1F | 99.2% |
| Cc1cc(C)c2sc(NNC(=O)c3ccc(S(=O)(=O)N4CCc5ccccc5C4)cc3)nc2c1 | 25.5% |
| CS(=O)(=O)c1ccc(-c2sc3ccccc3c2C#CCCO)cc1 | 95.7% |
| O=C(CNC(=O)C(c1ccccc1)c1ccccc1)N/N=C/c1ccc(O)cc1O | 35.6% |
| CCCN1C=CC(=C2C(=O)c3ccccc3C2=O)C=C1 | 100% |
